# Source: the supplement of paper PMC3484114
# ± gives the standard deviation.
# Test system: OVCAR-3-derived ovarian cancer stem-like cells (spheroids)
# Assay: cell growth relative to untreated control; higher = more growth (less inhibition)
# Details: 2.29 µM; 96 h
# Method in brief: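 Stem-like cells derived from OVCAR-3 spheroids were dissociated with trypsin and seeded at 50,000 cells/mL in stem cell medium in ultra-low attachment 96-well plates, then preincubated for 24 h. Each compound was added at 2.29 uM to 4 replicate wells and left for 96 h at 37°C, 5% CO2. Viability came from TOX8 resazurin fluorescence (ex 560/em 590 nm) read after 4 h. Percent growth was expressed relative to untreated wells, after blank subtraction and removal of outliers by the Grubbs test.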
row,Compound,cell growth [%]
1,CN1CCCC2C(c3ccccc3)C(C3=NCCCC3)C(c3ccccc3)CC21 (centres undefined),110 ± 27
2,Cc1cc2c(cc1C)[n+](=O)c(C(=O)/C=C/c1ccccc1[N+](=O)[O-])c(C)n2[O-],123 ± 66
3,N#CC(=S)Nc1ccc(F)cc1,104 ± 19
4,O=C(NC1=C(Cl)C(=O)c2ccccc2C1=O)C(=O)C(C(=O)c1ccc2ccccc2c1)C1OC(=O)c2ccccc21 (centres undefined),89.6 ± 20
5,N#CCCN(CCC#N)c1ccc(C=Nc2ccc(F)cc2)cc1,101 ± 28
6,C/C(NNC(=O)c1ccccc1O)=C1\C=Nc2ccccc2S1,16 ± 5.3
7,CO[C@H](C(=O)[C@@H](O)[C@@H](C)O)[C@@H]1Cc2cc3cc(O[C@H]4C[C@@H](O[C@H]5C[C@@H](O)[C@H](O)[C@@H](C)O5)[C@H](O)[C@@H](C)O4)c(C)c(O)c3c(O)c2C(=O)[C@H]1O[C@H]1C[C@@H](O[C@H]2C[C@@H](O[C@H]3C[C@](C)(O)[C@H](O)[C@@H](C)O3)[C@@H](O)[C@@H](C)O2)[C@H](O)[C@@H](C)O1,10.8 ± 3.6
8,O=C1c2cccc(O)c2C(=O)c2c(O)cccc21,68.8 ± 19
9,O=[N+]([O-])c1cc(C(F)(F)F)cc([N+](=O)[O-])c1CCl,38.4 ± 11
10,CC(=O)/C(=C\c1cccc([N+](=O)[O-])c1)C(=O)Nc1ccccc1C,81.8 ± 22
11,C=C(NC(=O)C(=C)NC(=O)c1csc(C2=N[C@@H]3c4csc(n4)C4NC(=O)c5csc(n5)C([C@](C)(O)[C@@H](C)O)NC(=O)[C@H]5CSC(=N5)/C(=C/C)NC(=O)C(C(C)O)NC(=O)c5csc(n5)C3(CC2)NC(=O)[C@H](C)NC(=O)C(=C)NC(=O)C(=C)NC(=O)C(C(C)C)N[C@@H]2C=Cc3c([C@@H](C)O)cc(nc3[C@H]2O)C(=O)OC4C)n1)C(N)=O (some centres undefined),56.7 ± 21
12,CC(C)(O)CCC(O)C(C)(O)C1CCC2(O)C3=CC(=O)C4(O)CC(O)C(O)CC4(C)C3CCC12C.CC(C)(O)CCC(O)C(C)(O)C1CCC2(O)C3=CC(=O)C4CC(O)C(O)CC4(C)C3CCC12C (centres undefined),98 ± 21
13,CN(C)c1ccc(/C=c2/sc3nc(=O)c(-c4ccccc4NC(=O)C(F)(F)F)nn3c2=O)cc1,83.4 ± 18
14,Cc1ccc(NC(=S)C#N)c(C)c1,89.9 ± 27
15,COc1cc2c(c(OC)c1OC)-c1c(cc3c(c1OC)OCO3)CC(C)C(C)(O)C2OC(=O)c1ccccc1 (centres undefined),130 ± 29
16,c1coc(CNc2ncnc3[nH]ncc23)c1,37.7 ± 8.4
17,CCN(CC)C(=S)S,61.6 ± 19
18,Cc1[nH]c(=O)[nH]c(=O)c1/C=C/C(=O)NC(CO)CC(C)C (centres undefined),94.2 ± 22
19,CCN(CC)CCCC(C)Nc1c2ccc(Cl)cc2nc2ccc(OC)cc12 (centres undefined),37.6 ± 6.1
20,N=N/C(=C\c1c(O)[nH]c2ccccc12)c1ccccc1,64.5 ± 16

row,Compound,cell growth [%]
1,CCC12C[N+]3([O-])CCc4c([nH]c5ccccc45)C(C(=O)OC)(c4cc5c(cc4OC)N(C)C4C(O)(C(=O)OC)C(OC(C)=O)C6(CC)C=CCN7CCC54C76)CC(C3)C1O2 (centres undefined),27.9 ± 4.2
2,COc1cc(-c2cc(=O)c3c(OC)c(OC)c(OC)c(OC)c3o2)cc(OC)c1OC,79 ± 21
3,COc1ccc2cc(CN3CCC(C4CCN(Cc5ccc6cc(OC)ccc6c5)CC4)CC3)ccc2c1,110 ± 24
4,CCOC(=O)c1ccc(N=Cc2ccc(N(CCC#N)CCC#N)cc2)cc1,101 ± 20
5,CCOC(=O)/N=C(\N)SCc1ccccc1,78.4 ± 11
6,O=C(c1ccccc1)C1OC12C(=O)Nc1c(Cl)cc(Cl)cc12 (centres undefined),94.6 ± 19
7,C[C@@H]1CC[C@H]2C(C)(C)[C@H]3C[C@@]12CC[C@@]3(C)O,48.3 ± 7
8,CC(C)CCCC(=O)CCCCCCC(=O)CCN(O)C(=O)C(N)CO (centres undefined),136 ± 15
9,COc1ccc(O)cc1,62.6 ± 18
10,CC(C)CCCCCCCCCCCCC(=O)NCC(=O)NC1C(C)OC(Nc2ncnc3nc[nH]c23)C(O)C1O (centres undefined),17.4 ± 6.2
11,Cc1ccc(S(=O)(=O)c2ccc([N+](=O)[O-])o2)cc1,47.4 ± 31
12,Cc1ccc(NC(=O)/C=C/c2ccccc2)c(C)c1,77.2 ± 16
13,N#CC1CC(c2ccccc2)Nc2cc(Cl)ccc2N1 (centres undefined),80.4 ± 20
14,CCCCCCCCCCNCCSSCc1ccc(Cl)cc1,126 ± 23
15,CC1=C2C(=CO[C@H](C)[C@H]2C)C(=O)C(C(=O)O)=C1O,112 ± 18
16,O=C(CC1(O)C(=O)Nc2c(Cl)cc(Cl)cc21)c1cccc2ccccc12 (centres undefined),90.9 ± 16
17,CC[C@H](C)C(=O)O[C@H]1CCC=C2C=C[C@H](C)[C@H](CC[C@@H]3C[C@@H](O)CC(=O)O3)[C@H]21,135 ± 25
18,COc1cc(/C=C2\S/C(=N/Nc3nc(-c4ccc(Br)cc4)cs3)NC2=O)cc(OC)c1OC,91.9 ± 19
19,O=C1OC(c2ccco2)=N/C1=C\c1ccc(Cl)c(Cl)c1,17.7 ± 5
